The subject of this assay is E. coli BW25113 marRABp lux reporter. The experiment in a line: promoter activity interaction Z-score (Lux/OD deviation from empty-vector control); higher = stronger promoter induction by the compound. As for the experimental part:
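E. coli BW25113 (wild type or ΔmarA/ΔsoxS/Δrob) carrying pTU175 luxCDABE promoter reporters was grown in LB in 384-well plates at 37°C with each of 94 compounds at 4 two-fold concentrations, in biological duplicates. Luminescence and OD600 were read every 30 min for 12 h and integrated as AUC over 8 h (0-8 h WT, 1-9 h mutants). Lux AUC was divided by OD AUC; the interaction score is the residual of a Huber robust fit of each promoter against the empty-vector control, then Z-transformed per promoter.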

The mark [1] stands for this setting: 1 µg/ml, genetic background: wild type.
The mark [2] stands for this setting: 1 µg/ml, genetic background: ΔmarA.
Setting [3] is: 1 µg/ml, genetic background: ΔsoxS.

± gives the standard deviation of the averaged measurements.

`O=C(N[C@H](CO)[C@H](O)c1ccc([N+](=O)[O-])cc1)C(Cl)Cl` [Chloramphenicol]: the “promoter activity interaction Z-score” value reads like this: (0.12 µg/ml, genetic background: wild type) 0.131 ± 0.36; (0.12 µg/ml, genetic background: ΔmarA) 0.172 ± 0.061; (0.12 µg/ml, genetic background: Δrob) 0.31 ± 0.053; (0.12 µg/ml, genetic background: ΔsoxS) 0.215 ± 0.0078; (0.24 µg/ml, genetic background: wild type) 0.735 ± 0.19; (0.24 µg/ml, genetic background: ΔmarA) 0.695 ± 0.4. In addition, the “promoter activity interaction Z-score” value was 0.342 ± 0.21 (0.24 µg/ml, genetic background: Δrob); 0.497 ± 0.14 (0.24 µg/ml, genetic background: ΔsoxS); 1.43 ± 0.31 (0.48 µg/ml, genetic background: wild type); 1.26 ± 0.45 (0.48 µg/ml, genetic background: ΔmarA); 0.873 ± 0.55 (0.48 µg/ml, genetic background: Δrob); 1.19 ± 0.34 (0.48 µg/ml, genetic background: ΔsoxS). Further, the “promoter activity interaction Z-score” value runs as follows: under setting [1], 0.553 ± 0.19; under setting [2], -0.609 ± 0.26; under setting [3], 1.31 ± 0.5.

In the case of `NC1CONC1=O` (stereo unspecified) [Cycloserine D], the “promoter activity interaction Z-score” value runs as follows: under setting [1], -0.0783 ± 0.12; under setting [2], -0.137 ± 0.057; (1 µg/ml, genetic background: Δrob) -0.172 ± 0.25; under setting [3], -0.158 ± 0.078; (1.9 µg/ml, genetic background: wild type) -0.121 ± 0.15; (1.9 µg/ml, genetic background: ΔmarA) 0.00534 ± 0.14. Further, the “promoter activity interaction Z-score” value runs as follows: (1.9 µg/ml, genetic background: Δrob) -0.0886 ± 0.21; (1.9 µg/ml, genetic background: ΔsoxS) 0.0634 ± 0.045; (3.8 µg/ml, genetic background: wild type) -0.109 ± 0.06; (3.8 µg/ml, genetic background: ΔmarA) -0.119 ± 0.032; (3.8 µg/ml, genetic background: Δrob) -0.11 ± 0.062; (3.8 µg/ml, genetic background: ΔsoxS) -0.153 ± 0.013. The “promoter activity interaction Z-score” value is -0.273 ± 0.016 (7.7 µg/ml, genetic background: wild type); -0.299 ± 0.099 (7.7 µg/ml, genetic background: ΔmarA); 0.163 ± 0.27 (7.7 µg/ml, genetic background: Δrob); -0.0525 ± 0.2 (7.7 µg/ml, genetic background: ΔsoxS).

The record behind these values is the supplement of paper PMC12282887.
